Common to all, as to assay: NCI-60 one-dose screen, 48 h (100 = growth as untreated, 0 = no growth, -100 = all killed)
Common to all, as to conditions: 10 µM

For experiment [1], the system named is NCI-H23 lung.
The test system of experiment [2] is NCI-H226 lung.
Experiment [3] relates to NCI-H322M lung.
The subject of experiment [4] is HOP-62 NSCLC.
The subject of experiment [5] is NCI-H460 lung.
Experiment [6] relates to HOP-92 NSCLC.
The subject of experiment [7] is NCI-H522 lung.
For experiment [8], the system named is A549/ATCC NSCLC.
Experiment [9] has as its system 786-0 renal.
Experiment [10] deals with COLO 205 colon.

These results are taken from PubChem BioAssay (NCI).

SMILES strings stand for the structures. The panel holds about 83,000 compounds, 20% with a hit somewhere; the sample as a whole holds those more often.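 Results are percent growth after 48 hours of single-concentration exposure. 100 means growth as in untreated cells, lower positive values show inhibition; negative values down to -100 show cell death.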 Unmarked numbers belong to inactive results. Calls of active or inactive are those of the source. How the source made its calls: active means growth percent below 10; inactive means the rest.

Take `COC1=C[C@]23CCC(=O)N2CCc2cc4c(cc2[C@@H]3[C@@H]1OC(=O)CCCC(C)C)OCO4`: the growth in experiment [1] is 53.2%; in experiment [2] it was 23.3%; in experiment [3], 108%; in experiment [4] it was 70.5%; in [5], 17.4%; in [6] it was 95.6%. The growth in experiment [7] is -2.41% (active); in experiment [8] it was 49.9%; in experiment [9], 80.5%; in [10], 68%.
As for `COc1cc(/C=C/C(=O)c2ccc(NC(=O)CSc3nnc(-c4c[nH]c5ccccc45)n3-c3ccccc3)cc2)cc(OC)c1OC`, the growth in [1] is 47.7%; in [2], 69.9%; in [3], 90.5%; in experiment [4], 101%; in experiment [5], 91.2%; in [6], 105%. The growth was 90.5% in experiment [7], 106% in experiment [8], 96.1% in experiment [9] and 102% in experiment [10].
Regarding `CCNCCCn1c2c(c3cc(OC)c(OC)cc3c1=O)C(=O)c1cc3c(nc1-2)OCO3`, the growth in experiment [1] was -27.2% (active); in experiment [2] it was -79.7% (active); in experiment [3], 35.2%; in experiment [4], 11.7%; in [5] it was -24.7% (active); in experiment [6], 44.4%. Besides, the growth in experiment [7] is 35.8%; in [8], 21.1%; in [9], -71.7% (active); in experiment [10] it was 25.7%.
As to `CNC(=O)c1cccc(N2CCc3c2ccc(NC(=O)Nc2ccc(N4CCN(C)CC4)c(C(F)(F)F)c2)c3F)c1`, the growth in [1] is -85.6% (active); in [2], 104%; in experiment [3], -92% (active); in [4], -80% (active); in experiment [5], -81% (active); in [6], -83% (active). Moreover, the growth in experiment [7] is -91.7% (active); in [8], -86% (active); in experiment [9] it was -95.6% (active); in experiment [10], 92.7%.
`N#Cc1ccc(-c2nn(-c3ccc(C(=O)O)cc3)cc2CNc2ccc(Cl)cc2)cc1`: the growth in experiment [1] is 73.3%; in [2] it was 85%; in experiment [3], 88.8%; in experiment [4] it was 81.3%; in experiment [5], 93.1%; in experiment [6] it was 133%. Besides, the growth in experiment [7] is 81.3%; in experiment [8], 84.6%; in experiment [9], 87.2%; in [10] it was 142%.
For `O=C(CNc1nc(-c2ccccc2)cs1)Nc1cccc([N+](=O)[O-])c1`, the growth was -92.5% (active) in experiment [1]; -42.5% (active) in [2]; -71.4% (active) in experiment [3]; -76.2% (active) in experiment [4]; 4.92% (active) in experiment [5]; -49.2% (active) in experiment [6]. In addition, the growth in [7] was -83.2% (active); in experiment [8], -72.7% (active); in [9], -85.1% (active); in experiment [10] it was -64.1% (active).
In the case of `CN1CCc2c(sc3ncnc(N/N=C/c4cn(-c5ccccc5)nc4-c4ccc(Cl)cc4)c23)C1`, the growth in [1] was -20.6% (active); in experiment [2], 33.1%; in experiment [3] it was 28.7%; in experiment [4] it was 29.8%; in [5], 1.06% (active); in [6] it was 45.7%. Besides, the growth in experiment [7] is 3.5% (active); in experiment [8] it was 26.3%; in [9], 25.3%; in experiment [10] it was -30.1% (active).
As for `CN1CCO/C1=C(/NC(=O)c1ccc(Cl)cc1)[P+](c1ccccc1)(c1ccccc1)c1ccccc1`, the growth in experiment [1] was 84.5%; in experiment [2] it was 89.3%; in [3], 96.6%; in [4] it was 95%; in experiment [5], 94.1%; in experiment [6], 60.9%. Further, the growth was 58.4% in experiment [7], 102% in experiment [8], 103% in experiment [9] and 68.9% in experiment [10].
For the molecule `O=C(CSc1nnc(-c2ccc3nc(-c4ccc(Cl)cc4)[nH]c3c2)o1)Nc1ccc(Cl)cc1`, the growth is -73.9% (active) in [1]; -68.8% (active) in [2]; -66.5% (active) in [3]; -56.4% (active) in [4]; -51.3% (active) in experiment [5]; -6.37% (active) in experiment [6]. Also, the growth in experiment [7] was -45.1% (active); in experiment [8], -58.4% (active); in experiment [9], -76.8% (active); in experiment [10] it was 7.13% (active).
Regarding `CCCCCCCCCCCCCCCCCCCC(=O)NCCc1c[nH]c2ccc(OC(=O)CCCC(=O)OCCOOCCOOCCOOCCOOCCOOCCOOCCOOCCOOCCOOCCOOCCOOCCOC)cc12`, the growth in [1] is 59.7%; in [2], 52.9%; in experiment [3] it was 109%; in [4] it was 120%; in [5] it was 50.4%; in experiment [6] it was 74.7%. Besides, the growth in experiment [7] is -82.9% (active); in [8], 42.3%; in experiment [9], 83.9%; in experiment [10], 117%.
For the molecule `Cc1ccc(-c2nc(Nc3ccc(S(N)(=O)=O)cc3)c3ccccc3n2)cc1`, the growth in experiment [1] was 71.2%; in experiment [2], 73.5%; in experiment [3], 53.2%; in [4], 66.7%; in experiment [5] it was 22.4%; in experiment [6] it was 36.4%. In addition, the growth in experiment [7] was 77.3%; in [8], 51.7%; in experiment [9], 14.2%; in experiment [10], 82.9%.
Regarding `N#Cc1ccc(-c2nn(-c3ccc(C(=O)O)cc3)cc2CNc2cc(Cl)cc(Cl)c2)cc1`, the growth in experiment [1] was 18.7%; in experiment [2], 47.2%; in experiment [3] it was 58%; in experiment [4], 41.8%; in experiment [5], 32.3%; in experiment [6] it was 46.8%. The growth in [7] was 73.1%; in experiment [8], 53.7%; in experiment [9], 36%; in experiment [10], 109%.
